The structures appear in SMILES notation.

Results on 31 compounds are retold here after PubChem BioAssay.

The target in assay [1] is Tumor necrosis factor receptor superfamily member 10B (Homo sapiens) (UniProt O14763). Put plainly: viability loss of caspase-8 NB7 cells with TRAIL – with/without TRAIL, luminescence panel, confirmation (AID 651596). To be noted: NB7 neuroblastoma + caspase-8, TRAIL sensitization, NB7 Caspase-8, with TRAIL, mean of runs, at 10 µM, stronger effect = higher value.
Assay in assay [2]: as above
To be noted: NB7 neuroblastoma + caspase-8, without TRAIL, NB7 Caspase-8, without TRAIL, mean of runs, at 10 µM.

Assay [3] deals with Tumor necrosis factor receptor superfamily member 10B (Homo sapiens) (UniProt O14763). The assay can be described thus: compound enhancement of TRAIL-induced cell killing – NB7 cells plus caspase-8, luminescence, panel, dose response (AID 652002). To be noted: NB7 neuroblastoma +caspase-8, TRAIL sensitization, luminescence viability, NB7+Caspase-8, with TRAIL, run 1; at 12.5 µM (top of the series).

Assay [4] has the same target. Described as above. Particulars: NB7 neuroblastoma +caspase-8, TRAIL sensitization, luminescence viability, NB7+Caspase-8, with TRAIL, run 2; at 12.5 µM (top of the series).
Assay in assay [5]: as above
Particulars: NB7 neuroblastoma +caspase-8, no TRAIL, compound-alone cytotoxicity counter-screen, luminescence viability, NB7+Caspase-8, run 1; at 12.5 µM (top of the series) unless noted.

Assay in assay [6]: as above
To be noted: NB7 neuroblastoma +caspase-8, no TRAIL, compound-alone cytotoxicity counter-screen, luminescence viability, NB7+Caspase-8, run 2; at 12.5 µM (top of the series) unless noted. Background: The purpose of a counterscreen is to sort out artefacts and off-target activity.

Tumor necrosis factor receptor superfamily member 10B (Homo sapiens), sequence (O14763 whole entry, looked up): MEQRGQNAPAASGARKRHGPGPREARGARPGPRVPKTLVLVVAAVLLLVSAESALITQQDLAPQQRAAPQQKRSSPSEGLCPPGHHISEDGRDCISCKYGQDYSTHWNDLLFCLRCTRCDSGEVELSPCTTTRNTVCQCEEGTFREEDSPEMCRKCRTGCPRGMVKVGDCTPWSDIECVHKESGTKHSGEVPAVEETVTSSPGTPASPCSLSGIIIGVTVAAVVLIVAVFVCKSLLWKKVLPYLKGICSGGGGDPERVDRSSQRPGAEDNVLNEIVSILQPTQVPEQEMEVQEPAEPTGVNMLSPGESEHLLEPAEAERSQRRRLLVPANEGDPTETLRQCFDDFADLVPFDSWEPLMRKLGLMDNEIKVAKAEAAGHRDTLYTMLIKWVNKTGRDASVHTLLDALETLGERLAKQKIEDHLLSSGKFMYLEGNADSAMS

Consider `Cc1c(P(=S)(c2ccccc2)c2ccccc2)[n+]2ccccc2n1CCc1ccccc1`, for which the activity in assay [1] is 52%; in assay [2], 44.7%. Moreover, the activity, % sensitization stood at 3.09% in assay [3], 9.7% in assay [4], 3.44% in assay [5] and 9.46% in assay [6].

For the compound `O=C(Nc1ccc(Br)cc1F)c1ccc2c(c1)OCCO2`, the activity was found to be 56.6% in assay [1] and 43% in assay [2]. Also, the activity, % sensitization in assay [3] is 35.1%; in assay [4], 39.5%; in assay [5], 7.23%; in assay [6], 34.6%.

Consider `Cc1cc(N/N=C/c2ccccc2)nc(NCc2ccccc2)n1`, for which the figures for the activity in assay [1] and in assay [2] were 53.9% and 41.1%, respectively. Further, the activity, % sensitization in assay [3] turned out to be 30.4%; in assay [4], 39.6%; in assay [5], 5.63%; in assay [6], 26.4%.

Consider `Cn1c(=O)c2c(SCC(=O)Nc3ccccc3F)nc(C3CC3)nc2n(C)c1=O`, for which the activity is 50.8% in assay [1] and 44.9% in assay [2]. Besides, the activity, % sensitization was -6.81% in assay [3], -10.3% in assay [4], -1.87% in assay [5] and -25.4% in assay [6].

Take `CCOC(=O)c1ccc(N/C=C/C(=O)c2ccco2)cc1`: the activity is 52.7% in assay [1] and 46.1% in assay [2]. The activity, % sensitization in assay [3] stood at 24.1%; in assay [4], 9.37%; in assay [5], 0.326%; in assay [6], 6.5%.

Turning to `C(=C\c1ccco1)/c1nc2ccccc2[nH]1`, the activity in assay [1] was found to be 57.9%; in assay [2] it was 31.6%. The activity, % sensitization is -0.105% in assay [3], 5.08% in assay [4], -6.68% in assay [5] and -0.982% in assay [6].

With `O=c1[nH]c(N/N=C\c2ccc3c(c2)OCO3)nc2ccccc12`, the activity in assay [1] amounted to 53.6%; in assay [2] it was 50.5%. Besides, the activity, % sensitization came out at 33.9% in assay [3], 44.5% in assay [4], 38.2% in assay [5] and 35.1% in assay [6].

`COc1ccccc1C=NNC(=O)NN=Cc1ccccc1OC`: the activity in assay [1] turned out to be 61%; in assay [2], 46.5%. Moreover, the activity, % sensitization in assay [3] was 42.5%; in assay [4] it was 48.3%; in assay [5], 54.1%; in assay [6] it was 35.8%.

For the compound `CCOC(=O)C(=C1Nc2ccccc2N1)n1c(-c2cccnc2)nc2ccccc21`, the activity came out at 55.9% in assay [1] and 52% in assay [2]. For the same compound, the activity, % sensitization was 44.5% in assay [3], 36.8% in assay [4], -4.97% in assay [5] and 41.7% in assay [6].

For the compound `Cc1cc(NC(=O)C2CCCC2)nc2c1c(=O)oc1ccccc12`, the results for the activity in assay [1] and in assay [2] were 68.7% and 50.2%, respectively. The activity, % sensitization in assay [3] was 15%; in assay [4], -6.85%; in assay [5] it was 0.143%; in assay [6] it was 17.1%.

Regarding `CSc1nc(N)n2nc(-c3ccc(Cl)cc3)cc2n1`, the activity worked out at 63.9% in assay [1] and 45.2% in assay [2]. The activity, % sensitization was -2.8% in assay [3], -10.2% in assay [4], 0.419% in assay [5] and -17.1% in assay [6].

Regarding `O=C(ONC1=NCCCCC1)c1ccc(Cl)cc1`, the activity in assay [1] stood at 89.3%; in assay [2], 47.2%. The activity, % sensitization in assay [3] came to 16.1%; in assay [4], 23.5%; in assay [5], 7.61%; in assay [6], 44.2%.

`Cc1ccc2oc(-c3cccc(N)c3)nc2c1`: the activity in assay [1] amounted to 60.5%; in assay [2], 46.2%. Further, the activity, % sensitization stood at 45.8% in assay [3], 58.3% in assay [4], 53% in assay [5] and 34% in assay [6].

On to `Cc1nn(-c2ccccc2)c2nc(N)c(C#N)c(-c3ccc(F)cc3)c12`, for which the activity in assay [1] turned out to be 61.9%; in assay [2] it was 46.8%. For the same compound, the activity, % sensitization in assay [3] is -8.21%; in assay [4], 4.3%; in assay [5], 6.23%; in assay [6], 37.2%.

For `COCCNC(=O)c1cc(-c2ccc(-c3ccccc3)cc2)nc2ccccc12`, the activity worked out at 57.7% in assay [1] and 44.5% in assay [2]. The activity, % sensitization in assay [3] came to 36.7%; in assay [4], 40.6%; in assay [5], 51%; in assay [6], 41.3%.

Consider `O=C1Cc2c(-c3ccccc3)cc(-c3cccc(Cl)c3)nc2-c2ccccc2N1`, for which the values for the activity in assay [1] and in assay [2] were 52.9% and 39.5%, respectively. Moreover, the activity, % sensitization was -1.76% in assay [3], -0.0597% in assay [4], -14.1% in assay [5] and -20.4% in assay [6].

As for `Cc1nc(Cl)c2oc3ccccc3c2n1`, the activity was 84% in assay [1] and 31.1% in assay [2]. Further, the activity, % sensitization was -4.95% in assay [3], -0.917% in assay [4], -7.33% in assay [5] and -8.16% in assay [6].

As to `CCOc1ccc2nc(NC(=O)c3cccc(-c4cc5ccccc5oc4=O)c3)sc2c1`, the activity in assay [1] stood at 56.2%; in assay [2] it was 31.1%. Besides, the activity, % sensitization in assay [3] is -26.2%; in assay [4], -15.7%; in assay [5] it was -20.2%; in assay [6], -25.4%.

With `CN(C)CCCN(C(=O)c1ccc(C(=O)c2ccccc2)cc1)c1nc2ccc(F)cc2s1`, the activity amounted to 64.6% in assay [1] and 34.9% in assay [2]. In addition, the activity, % sensitization stood at 12.1% in assay [3], 3.85% in assay [4], 0.995% in assay [5] and 25.8% in assay [6].

For the compound `CCOc1ccc(-c2nnc(-c3ccccc3)o2)cc1`, the figures for the activity in assay [1] and in assay [2] were 56% and 47.3%, respectively. The activity, % sensitization in assay [3] was 39.4%; in assay [4], 39.8%; in assay [5] it was 11.9%; in assay [6] it was -2.15%.

Take `Cc1onc(-c2c(Cl)cccc2Cl)c1C(=O)ONC(=O)c1ccccc1`: the activity in assay [1] is 72.9%; in assay [2], 30.8%. The activity, % sensitization is 1.55% in assay [3], -5.77% in assay [4], -2.95% in assay [5] and -9.25% in assay [6].

As for `Cc1ccnc(NC(=O)Nc2ccc3c(c2)OCO3)c1`, the activity was 51% in assay [1] and 41% in assay [2]. Further, the activity, % sensitization in assay [3] is 40.8%; in assay [4] it was 17%; in assay [5], 0.866%; in assay [6], -33.8%.

As to `C/C(=N\NC(=O)c1n[nH]c2c1CCC2)c1ccco1`, the activity came out at 55.8% in assay [1] and 51.4% in assay [2]. In addition, the activity, % sensitization in assay [3] came to 28.7%; in assay [4], 33.5%; in assay [5], 27.9%; in assay [6] it was 24.1%.

Turning to `c1ccc(Nc2nnc(-c3cccnc3)s2)cc1`, the activity was 57.6% in assay [1] and 40.5% in assay [2]. The activity, % sensitization in assay [3] was 46.2%; in assay [4] it was 42.2%; in assay [5] it was -5.23%; in assay [6], -13.3%.

Take `Cc1ccn2cc(C(=O)Nc3ccc4c(c3)OCCO4)nc2c1`: the activity in assay [1] was found to be 58.2%; in assay [2], 50.8%. The activity, % sensitization is 38.4% in assay [3], 40.7% in assay [4], 47.9% in assay [5] and 50.7% in assay [6].

For `CC(=O)c1ccc(NC(=O)Nc2cccnc2)cc1`, the figures for the activity in assay [1] and in assay [2] were 52.1% and 45%, respectively. The activity, % sensitization in assay [3] was determined as 32.2%; in assay [4], 44.9%; in assay [5] it was 35.1%; in assay [6] it was 43.9%.

For the compound `O/C(=C\c1ccc2ccccc2n1)c1ccc(O)cc1O`, the results for the activity in assay [1] and in assay [2] were 62.3% and 42.8%, respectively. For the same compound, the activity, % sensitization in assay [3] stood at 31.9%; in assay [4] it was 48.7%; in assay [5] it was 1.18%; in assay [6], 20.3%.

In the case of `CCOc1ccc(/C=C/C(=O)Nc2cccc(C(C)=O)c2)cc1`, the activity is 50.7% in assay [1] and 37.2% in assay [2]. Besides, the activity, % sensitization was determined as 14.7% in assay [3], 23.8% in assay [4], 37.9% in assay [5] and 17.4% in assay [6].

With `O=C1CCCc2nc(N3CCc4ccccc43)ncc21`, the activity in assay [1] was found to be 45.5%; in assay [2], 25.6%. Further, the activity, % sensitization in assay [3] is 22.4%; in assay [4], -9.35%; in assay [5] it was 0.829%; in assay [6], -3.85%.

As for `CN1C[C@@H]2[C@@H]3C(=O)N(Cc4ccccc4)C(=O)[C@@H]3[C@](Cc3ccccc3)(C1=O)N2C(=O)c1ccc(C(C)(C)C)cc1`, the figures for the activity in assay [1] and in assay [2] were 74.5% and 47.9%, respectively. For the same compound, the activity, % sensitization is -1.09% in assay [3], 15.8% in assay [4], 7.44% in assay [5] and -17% in assay [6].

On to `CCOc1ccc(NC(=O)c2ccco2)cc1`, for which the activity in assay [1] worked out at 55.9%; in assay [2] it was 49.6%. Further, the activity, % sensitization in assay [3] came out at 43%; in assay [4], 43.3%; in assay [5], 45.1%; in assay [6], 31.6%.
